Laboratory results from PubChem BioAssay (NCI).
This is part of a sample that, as a whole, favours compounds with a hit. Of some 83,000 tested, about 20% had one in any assay.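 Cells were grown in 96-well plates and exposed to the test compound at a single concentration for 48 hours; results are reported as percent growth, with values below 10 considered active.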 Values without a mark were called inactive. Active and inactive are the calls of the source.

Legend:
Assay in all cases: NCI-60 one-dose screen, 48 h (100 = growth as untreated, 0 = no growth, -100 = all killed)
Settings in all cases: 10 µM unless noted
NCI-H23 lung = system: NCI-H23 lung
NCI-H226 lung = system: NCI-H226 lung
NCI-H322M lung = system: NCI-H322M lung
HOP-62 NSCLC = system: HOP-62 NSCLC
NCI-H460 lung = system: NCI-H460 lung
HOP-92 NSCLC = system: HOP-92 NSCLC
NCI-H522 lung = system: NCI-H522 lung
A549/ATCC NSCLC = system: A549/ATCC NSCLC
786-0 renal = system: 786-0 renal
COLO 205 colon = system: COLO 205 colon

Row | SMILES | growth (NCI-H23 lung) | growth (NCI-H226 lung) | growth (NCI-H322M lung) | growth (HOP-62 NSCLC) | growth (NCI-H460 lung) | growth (HOP-92 NSCLC) | growth (NCI-H522 lung) | growth (A549/ATCC NSCLC) | growth (786-0 renal) | growth (COLO 205 colon)
1 | COc1ccc2[nH]c(=O)c(CN3CCN(c4nccc(-c5ccc(Cl)cc5)n4)CC3)cc2c1 | 91.2% | 94.4% | 85.4% | 80.1% | 76.3% | 101% | 77% | 73.9% | 85.2% | 95.9%
2 | COc1ccc(-c2cnc3c(-c4cccc5cnccc45)cnn3c2)cc1 | 74.5% | 29.3% | 68.3% | 55.1% | 23.4% | 63% | 48.3% | 39.8% | 29.4% | 67.8%
3 | CC1(C)CC[C@]23CC[C@]4(C)[C@H](CC[C@@H]5[C@@]6(C)CCCNC(C)(C)[C@@H]6CC[C@]54C)[C@H]2[C@H]1OC3 | 41.2% | 34.8% | -21.4% (active) | 27.7% | -60.6% (active) | -37.2% (active) | 9.35% (active) | -45.6% (active) | -96.2% (active) | -68.2% (active)
4 | CCCOc1ccc(/C=N/Nc2cc(C)nc3ccc(Br)cc23)cc1 | 86.9% | 93.3% | 94.5% | 92.7% | 70.5% | 67.9% | 101% | 94.6% | 100% | 44.8%
5 | COc1ccc(C(=O)NNc2nc(Cl)nc(N3CCN(C(c4ccccc4)c4ccccc4)CC3)n2)cc1 | 3.63% (active) | 90.1% | 57.6% | 86.5% | 101% | 74% | -33% (active) | 92.6% | 69.1% | 60.5%
6 | COc1cc2nc(-c3ccc(C(F)(F)F)cc3)cc(OCCN3CCCCC3)c2cc1OC | 84.7% | 73.2% | 73.1% | 69.7% | 46.3% | 68.2% | 91.2% | 81% | 78.7% | 27.4%
7 | CNCCn1c(=O)c2cc(OC)c(OC)cc2c2ccc3cc4c(cc3c21)OCO4 | -18.1% (active) | -98.8% (active) | -14.5% (active) | 3.19% (active) | -18.4% (active) | -5.84% (active) | -35.2% (active) | -81.2% (active) | -51% (active) | -61.6% (active)
8 | COc1ccc(/C=C/c2nc(Nc3ccc(S(=O)(=O)Nc4cc(C)on4)cc3)c3ccccc3n2)cc1 | 81.3% | 65.9% | 37.3% | 57.7% | 53.9% | 46% | 63.5% | 39.1% | 87.9% | 48.6%
9 | CC(Oc1ccc(C(=O)O)cc1C(F)(F)F)c1ccc(Oc2ccccc2)cn1 (stereo not given) | 98.6% | 97.6% | 99.5% | 99.1% | 104% | 97.8% | 88.2% | 99.9% | 99.4% | 130%
10 | O=C1C=CC(=O)N1c1cccc(Cl)c1 | 103% | 107% | 121% | 101% | 111% | 76% | 69.9% | 93% | 105% | -6.46% (active)
11 | C=C1C(=O)O[C@H]2[C@H]1CC/C(COC(=O)NCc1c[nH]c3ccc(Br)cc13)=C\CC[C@@]1(C)O[C@@H]21 | 29.4% | 4.62% (active) | 74% | 58.5% | 24.1% | -46.3% (active) | -89.9% (active) | 49.1% | -47.7% (active) | -78.2% (active)
12 | COc1ccc(/C=C/c2nc(Nc3cccc(NC(C)=O)c3)c3ccccc3n2)cc1 | 87.6% | 82.3% | 45.5% | 82.1% | 84.3% | 69.4% | 75.9% | 55.4% | 88.9% | 105%
13 | COc1ccc(/C=C/C(=O)Nc2cc(/C=C\c3cc(OC)c(OC)c(OC)c3)cc(OC)c2OC)cc1OC | 0.824% (active) | 37.6% | 42.3% | 33.9% | 17.5% | 46.2% | -21.3% (active) | 40% | 23% | 11.2%
